Measured values taken from PubChem BioAssay (NCATS).
Records with an inconclusive call do not appear. Values without a mark were called inactive. Calls come from the whole dose curve; as a rule, active = well fitted curve in the direction sought with a large enough effect; inconclusive = small, poorly fitted or top-dose-only effect, or effect the other way, or another doubt; inactive = no such curve, though single readings can be large or run the other way.

biological target: Transient receptor potential cation channel subfamily V member 1 (Homo sapiens) (UniProt Q8NER1); test: HTS Assay for Compounds that Act as Enhancers of the Vanilloid Receptor 1 (AID 488979); settings: TRPV1-expressing cells, enhancer of channel activity, stimulated with capsaicin at EC20; series mostly up to 41.7 µM; activity change, positive = enhancement: at the top concentration; note: 0% is about no effect
Text: The transient receptor potential ion channel, family V, number 1, (TRPV1) is one of the most important molecular transducers of painful stimuli and a potential target for analgesic drug development. Although recent clinical trials with orthosteric antagonists have not produced a successful drug because of a hyperthermia side effect and their tendency to block thermal noxious pain, this ion channel is undeniably well placed in the pain pathway, and the idea of blocking pain signals before they enter the CNS is an excellent concept and of proven efficacy when TRPV1 agonists are used. We propose a new approach involving allosteric modulation to impose an activity-dependent constraint within the context of inflammation and tissue damage that would alter the responsiveness of the channel in a way that an orthosteric vanilloid antagonist cannot achieve. We believe that the allosteric modulator approach has not been explored for this target.
The main goal of this proposal is to identify additional, new, potent allosteric modulators of TRPV1 that can be used to investigate TRPV1 function. Our recent report provides evidence of proof of concept, but the compounds are just at the edge of utility in terms of potency. […] The question of whether they can be used as analgesic agents is complex, but if suitable compounds are identified then testing for analgesic properties will be conducted.
Upon TRPV1 activation in TRPV1 cells, the channel opens and extracellular cations flow through the channel into the cytosol. A calcium binding dye (Fluo-8) becomes fluorescent when bound to calcium. This dye is pre-loaded into cells and is used as a marker for calcium influx.
The amount of accumulated calcium is precisely quantified using the FDSS kinetic reader and the calcium dye.
For the HTS assay, freshly prepared cells are plated at a density of 2000/well in 3 ul medium in 1536-well plates and cultured overnight at 35.5C. Cells will be loaded with 1 ul of the homogeneous calcium dye (ABD Bioquest) at room temperature for 40 to 90 minutes. Plates will be loaded into the FDSS kinetic reader and a 1 sec / cycle for 10 second baseline signal will be measured. Compound library will then be added with a pintool at 23 nl and measured kinetically for 3 minutes. This portion of the read is considered the agonist portion of the screen. Following the 3 minutes of incubation, an on board pipettor will deliver 1 ul of capsaicin for a final concentration equal to the EC20. Signal will be measured kinetically for an additional 2 minutes. This portion of the read is considered the allosteric enhancer portion of the screen.
The FDSS reader has a standard filter set capable of measuring calcium bound Fluo-8 (ex=480 and em=520 nm).

Sequence of Transient receptor potential cation channel subfamily V member 1 (Homo sapiens) (Q8NER1 whole entry, looked up): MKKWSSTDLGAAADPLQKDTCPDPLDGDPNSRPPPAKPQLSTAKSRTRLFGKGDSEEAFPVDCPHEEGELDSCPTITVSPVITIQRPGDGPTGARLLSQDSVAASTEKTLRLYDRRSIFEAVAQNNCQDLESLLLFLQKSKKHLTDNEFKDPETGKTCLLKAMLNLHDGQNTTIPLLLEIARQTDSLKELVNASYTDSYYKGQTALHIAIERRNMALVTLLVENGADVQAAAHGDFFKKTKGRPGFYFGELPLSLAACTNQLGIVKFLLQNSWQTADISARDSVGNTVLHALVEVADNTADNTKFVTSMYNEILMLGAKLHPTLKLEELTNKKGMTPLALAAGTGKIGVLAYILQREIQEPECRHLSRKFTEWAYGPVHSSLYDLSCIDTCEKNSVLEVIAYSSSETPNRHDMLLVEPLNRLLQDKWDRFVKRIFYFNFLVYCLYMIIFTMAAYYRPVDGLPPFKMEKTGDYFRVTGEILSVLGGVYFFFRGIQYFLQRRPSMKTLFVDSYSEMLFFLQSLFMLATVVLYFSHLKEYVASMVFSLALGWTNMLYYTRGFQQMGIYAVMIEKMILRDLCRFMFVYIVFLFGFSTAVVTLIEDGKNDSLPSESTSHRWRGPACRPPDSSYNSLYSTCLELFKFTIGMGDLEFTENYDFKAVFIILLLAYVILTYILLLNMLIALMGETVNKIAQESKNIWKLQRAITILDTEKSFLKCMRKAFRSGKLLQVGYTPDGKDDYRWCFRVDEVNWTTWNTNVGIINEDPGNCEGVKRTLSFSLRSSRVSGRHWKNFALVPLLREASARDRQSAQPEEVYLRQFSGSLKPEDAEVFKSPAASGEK

SMILES | activity change, positive = enhancement [%]
C[C@]12CCC(=O)C=C1CC[C@@H]1[C@@H]2CC[C@@]2(C)[C@H]1CC[C@]2(O)C(=O)CO | 18.3
CN(C)CC[C@@H](c1ccc(Br)cc1)c1ccccn1 | 25
CCN(Cc1ccncc1)C(=O)C(CO)c1ccccc1 (stereo not given) | -4.83
NS(=O)(=O)c1cc2c(cc1Cl)NC(C1CC3C=CC1C3)NS2(=O)=O (stereo not given) | 12.4
CN(C(=O)CCCOc1ccc2[nH]c(=O)ccc2c1)C1CCCCC1 | 9.85
CNC1(C)C2CCC(C2)C1(C)C (stereo not given) | 10
CC(N=C(NC#N)Nc1ccncc1)C(C)(C)C (stereo not given) | 2.21
CC(C(=O)O)c1ccc(CC2CCCC2=O)cc1 (stereo not given) | 2.03
O=C1CC2(CCCC2)CC(=O)N1CCCCN1CCN(c2ncccn2)CC1 | -8.12
Nc1c2c(nc3ccccc13)CCCC2O (stereo not given) | 7.8
C[N+](C)(C)CCOC(N)=O | 11.9
CC1=NS(=O)(=O)c2cc(Cl)ccc2N1 | -5.4
Cc1ccc(S(=O)(=O)NC(=O)NN2CCCCCC2)cc1 | -9.49
O=C(O)CP(=O)(O)O | -3.26
CC[N+](C)(C)c1cccc(O)c1 | 2.85
CCCN(CCC)C(=O)C(CCC(=O)O)NC(=O)c1ccccc1 (stereo not given) | 1.66
NC(N)=N/N=C/c1c(Cl)cccc1Cl | 21.3
COc1cc(C(=O)OCCCN2CCCN(CCCOC(=O)c3cc(OC)c(OC)c(OC)c3)CC2)cc(OC)c1OC | 6.77
CCN(CC)CCNC(=O)c1ccc(NC(C)=O)cc1 | -3.42
CCCCNC(=O)NS(=O)(=O)c1ccc(C)cc1 | 11.7

SMILES | activity change, positive = enhancement [%]
CCN(CC)CCOCCOC(=O)C1(c2ccccc2)CCCC1 | 3.67
NCCCNCCSP(=O)(O)O | -3.8
COc1ccc(CCN(C)CCCC(C#N)(c2cc(OC)c(OC)c(OC)c2)C(C)C)cc1OC (stereo not given) | 15.3
CSc1ccc(C(=O)c2[nH]c(=O)[nH]c2C)cc1 | -20.1
CC1=C(C)C(=O)C(CCCCC#CCCCC#CCO)=C(C)C1=O | -10.6
Cc1nc2c([nH]1)c(=O)n(C)c(=O)n2Cc1ccco1 | 4.59
c1ccc2c(c1)CCCC2C1=NCCN1 (stereo not given) | -5.14
O=c1[nH]c(=O)n([C@H]2C[C@H](O)[C@@H](CO)O2)cc1Br | -3.21
CCCN1C[C@H](CSC)C[C@@H]2c3cccc4[nH]cc(c34)C[C@H]21 | 6.26
COC(=O)[C@H]1[C@H]2C[C@@H]3c4[nH]c5cc(OC)ccc5c4CCN3C[C@H]2C[C@@H](OC(=O)c2cc(OC)c(OC)c(OC)c2)[C@@H]1OC | 5.25
COC(=O)[C@@H](N)Cc1ccc(O)c(O)c1 | 4.65
CN/C(=C\[N+](=O)[O-])NCCSCc1ccc(CN(C)C)o1 | 0.568
CC(=O)OC(C)C[N+](C)(C)C (stereo not given) | 6.73
CN(C)C(=O)Oc1ccc[n+](C)c1 | -4.64
C(=C\c1ccccc1)/CN1CCN(C(c2ccccc2)c2ccccc2)CC1 | -7.98
CCCCNc1c(C(=O)OCC)c(C)nc2c1cnn2CC | -0.801
CCN(CC)CC(=O)Nc1c(C)cccc1C | -5.68
C[C@]12C=CC(=O)C=C1CC[C@H]1[C@@H]3C[C@@H](O)[C@](O)(C(=O)CO)[C@@]3(C)C[C@H](O)[C@@]12F | -2.23
OC(CCN1CCCCC1)(c1ccccc1)C1CCCCC1 (stereo not given) | 24
CN(C)CCOC(=O)COc1ccc(Cl)cc1 | -6.47
